Only some compounds are listed: those with a hit (about 12% of all), similar ones and a draw of the others.
G9a inh: blocks human histone lysine methyltransferase G9a. Q96KQ7. Potency, µM (series often up to 102 µM), for inactives: top-dose activity, negative = inhibition, hits mostly inhibitors. G9a H3K9 monomethylation, AlphaScreen, 2 h. 350,000 tested, 8.8% active; further: potency means the concentration at half of the fitted maximal effect; on the % scale 0 is the no-effect control and ±100 the full control effect; nearly all actives have a fitted effect of over 75% in size
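Chemiluminescent proximity detection of H3K9 monomethylation, read after 10 min bead incubation in the dark. Reaction: 20 nM G9a, 500 nM biotin-H3K9 peptide, 20 uM SAM cofactor, 2 h, room temperature, following 15 min enzyme-compound preincubation.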
HP1b chromo inh: inhibitors of HP1-beta chromodomain binding to methylated histone tails. 390,000 tested, 0.56% active. Potency, µM (highest dose often 114 µM), without a hit: top-dose activity change, negative = inhibition, hits mostly inhibitors. P83916. AlphaScreen HP1-beta / biotin-H3K9me3 peptide binding; further: potency means the concentration at half of the fitted maximal effect; nearly all actives have a fitted effect of over 70% in size
Target sequence (P83916 whole entry, looked up): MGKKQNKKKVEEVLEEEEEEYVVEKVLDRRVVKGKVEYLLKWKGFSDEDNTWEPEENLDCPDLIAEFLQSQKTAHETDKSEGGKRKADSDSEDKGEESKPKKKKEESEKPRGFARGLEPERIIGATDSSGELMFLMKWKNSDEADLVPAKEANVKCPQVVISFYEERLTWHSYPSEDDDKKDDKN
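AlphaScreen: HP1-beta (50 nM) preformed 30 min with biotin-H3(1-18)K9me3 peptide (50 nM) in PBS pH 7.4, 0.01% Tween-20. Compound added for 30 min at RT, then streptavidin donor/nickel chelate acceptor beads (10 ug/mL) for 30 min.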
JMJD2A Tudor: JMJD2A Tudor domain (human) inhibition. AlphaScreen JMJD2A-Tudor / H3K4me3 peptide binding. Potency, µM (series often up to 114 µM), inactives show at the top dose activity change, negative = inhibition, most hits filed as inhibitors. 390,000 tested, 4.4% active. AID 504339; further: potency means the concentration at half of the fitted maximal effect; on the % scale 0 is the no-effect control and ±100 the full control effect; nearly all actives have a fitted effect of over 50% in size
PI5P4K alpha inh: inhibitors of human PI5P4K alpha; P48426; PI5P4Kalpha enzyme, ADP-Glo luminescence, 60 min; stronger effect = lower value; max response, %; 330,000 tested, 1.2% active; active means max response of -50% or lower; inconclusive means between -30% and -50%; inactive means -30% or higher; further: value at the top dose of about 77 µM; on the % scale 0 is the no-effect control and ±100 the full control effect
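Quantitative HTS of the MLSMR library against PI5P4Kalpha with substrate. ATP added last at 5 microM final; room temperature, 60 minutes. Remaining ATP depleted, ADP converted and read as luminescence.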
BAZ2B block: BAZ2B (human) inhibition. AlphaScreen BAZ2B-H3K14Ac peptide displacement. Q9UIF8. Potency, µM (titrated, usually from 114 µM), inactives show at the highest dose activity change, negative = inhibition, actives largely listed as inhibitors. 360,000 tested, 4.4% active; further: potency means the concentration at half of the fitted maximal effect; on the % scale 0 is the no-effect control and ±100 the full control effect; nearly all actives have a fitted effect of over 60% in size
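In this displacement format the biotinylated H3(5-23) peptide acetylated at Lys14 serves as ligand at 50 nM, with BAZ2B at 50 nM in PBS pH 7.4 containing 0.01% Tween-20. Donor and acceptor beads are 10 ug/mL final.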
PLK1 PBD block: blocks phosphopeptide binding to human PLK1 polo-box domain. Potency, µM, for inactives: max response, negative = inhibition, actives largely listed as inhibitors. 360,000 tested, 2.8% active. Plk1 PBD binding of FITC phosphopeptide, fluorescence polarization; further: potency means the concentration at half of the fitted maximal effect; series mostly up to about 57 µM; on the % scale 0 is the no-effect control and ±100 the full control effect; nearly all actives have a fitted effect of over 65% in size
Target sequence (P53350 whole entry, looked up, the tested form may be a part): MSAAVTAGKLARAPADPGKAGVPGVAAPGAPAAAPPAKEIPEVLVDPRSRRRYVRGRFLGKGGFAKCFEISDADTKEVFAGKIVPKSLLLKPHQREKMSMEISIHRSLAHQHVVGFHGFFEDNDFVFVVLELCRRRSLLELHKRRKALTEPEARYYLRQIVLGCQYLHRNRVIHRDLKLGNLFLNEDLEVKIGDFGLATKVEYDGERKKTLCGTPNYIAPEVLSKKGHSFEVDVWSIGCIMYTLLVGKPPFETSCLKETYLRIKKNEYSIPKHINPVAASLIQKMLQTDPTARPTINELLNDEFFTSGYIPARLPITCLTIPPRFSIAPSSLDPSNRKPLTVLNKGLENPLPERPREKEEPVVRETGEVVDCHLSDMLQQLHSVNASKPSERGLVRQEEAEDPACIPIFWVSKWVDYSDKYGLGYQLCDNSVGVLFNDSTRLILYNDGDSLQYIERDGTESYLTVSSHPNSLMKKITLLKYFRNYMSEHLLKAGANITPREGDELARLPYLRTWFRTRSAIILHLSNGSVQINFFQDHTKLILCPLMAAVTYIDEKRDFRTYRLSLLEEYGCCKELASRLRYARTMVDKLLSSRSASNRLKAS
Numbers without * were called inactive; u = inconclusive; x = no result given; ! = repeats disagree; [ ] = another dose, or the depositor's remark. Unless noted, the call rests on the fitted dose curve; in most records, active means well fitted curve in the direction sought with a large enough effect; inconclusive means small, poorly fitted or top-dose-only effect, or another doubt; inactive means no such curve, though single readings can be large; an effect the other way counts as inactive or inconclusive.

SMILES	G9a inh	HP1b chromo inh	JMJD2A Tudor	PI5P4K alpha inh	BAZ2B block	PLK1 PBD block
COCCN(C(=S)Nc1c(C)cccc1C)C(C)c1cccnc1 (stereo not drawn)	3.1%[59 µM]	35.4%	-7.1%[57.1 µM]	3.9	-3.3%	-4.2%
CNC(=S)Nc1ccc(C)c(NC(=S)NC)c1	28.2µM*	u	-15.5%	-12.9	-26.1%	u
O=C(O)CN1CCCC1=Nc1ccccc1	u	37.6%	-14.7%	x	89.1µM*	-0.5%
O=C(OCCO)c1ccccc1O	24.9%[59 µM]	x	x	x	x	x
COc1ccc(N2CCN(C(=O)c3ccc(CS(=O)Cc4ccc(Cl)cc4)o3)CC2)cc1 (stereo not drawn)	50.1µM*	-6.3%	u	-7.7	u	-2.1%
C/C=C/c1ccc(OCC(O)CN(C)Cc2ccc(SC)cc2)c(OC)c1 (stereo not drawn)	70.8µM*	u	3.98µM*	1.4	50.1µM*	-6.6%
CCOC(=O)N/N=C/c1cc(C)n(-c2cccc3ccccc23)c1C	4.47µM*	u	-42.2%	6.3	u	-7.2%
Cc1cccc(CN2CCN(C3CN(Cc4cn(Cc5ccccc5)nn4)S(=O)(=O)C3)CC2)c1 (stereo not drawn)	x	x	x	2.0	x	3.1%
CCOc1ccc(C(C(=O)NC2CCCC2)N(CCCO)C(=O)c2ccc(-c3ccccc3)[nH]2)cc1 (stereo not drawn)	50.1µM*	-16.6%	u	-1.9	u	-9.9%
COc1ccc(C(=O)N2c3ccccc3CC2C)cc1OC (stereo not drawn)	30.2%[59 µM]	-14.6%	-10.7%[11.4 µM]	3.5	-21.9%	26.7µM*
CN(C)c1ccc(CNC(=O)C2CCCN(S(=O)(=O)c3ccc4c(c3)oc(=O)n4C)C2)cc1 (stereo not drawn)	-4.5%[59 µM]	34.4%	-9.6%	x	-15.5%	x
COc1ccc(CN(C)C2CCN(C)CC2)cc1OC	28.2µM*	1.2%	89.1µM*	7.9	56.2µM*	-7.0%
O=C(/C=C/c1ccc2c(c1)OCCO2)c1ccccc1	56.1%	46.5%	-16.3%	1.2	-1.4%	-14.7%
CCOc1cc(C(=O)N=c2sccn2C)ccc1OC(F)F	x	32.5%	-10.3%	-3.4	2.1%	-8.3%
COc1ccc(Cl)cc1NC(=O)c1ccc2c(SCC(=O)O)c3c(nc2c1)CCCC3	50.1µM*	u	-33.6%	-28.2	-2.1%	-19.5%
CCn1c(=O)c2sccc2n2c(CCC(=O)Nc3ccc(C(C)C)cc3)nnc12	-5.2%[59 µM]	15.7%	-20.8%	x	2.7%	x
O=C1CCN(Cc2ccco2)C(=S)N1	x	-1.5%	-20.0%	10.7	x	-5.9%
COc1cccc(CN2C(=O)CN(C3CCCCC3)C(=O)C2c2ccc(OC)c(OC)c2)c1 (stereo not drawn)	3.8%[59 µM]	9.0%	-14.1%	x	-3.2%	x
CCOc1ccc(N2C(=O)CC(NC3CCCCNC3=O)C2=O)cc1 (stereo not drawn)	7.94µM*	59.6%	-15.2%	-9.0	1.1%	-11.4%
O=C(CSc1nc2c([nH]c3ccccc32)c(=O)n1-c1ccccc1)N1CCCc2ccccc21	3.4%[59 µM]	11.2%[57 µM]	-5.8%	x	1.1%	x
Cc1ccccc1CSc1nccn1-c1ccccc1	x	u	u	-2.7	35.5µM*	-13.3%
COc1ccc(OCCOC(=O)CNS(=O)(=O)c2ccc(SC)c([N+](=O)[O-])c2)cc1	-37.4%	-10.9%	-22.3%	-2.5	7.6%	-7.9%
Cc1ccc(/C(N)=N/OC(=O)Cc2cccs2)cc1	320.6%	159.9%	124.3%	5.0	152.2%	-7.1%
Cc1cc(-c2nc(C)c(C(=O)NNS(=O)(=O)c3cccc(C(F)(F)F)c3)s2)no1	x	37.3%	-14.8%	-1.0	-8.7%	-0.7%
Cc1c(C(=O)N2CCCCC2C)sc2nc3n(c(=O)c12)CCC3 (stereo not drawn)	11.8%	16.5%	-6.2%	-5.4	-6.8%	-14.2%
SMILES	G9a inh	HP1b chromo inh	JMJD2A Tudor	PI5P4K alpha inh	BAZ2B block	PLK1 PBD block
CCc1ccc(/C=C2\SC(=S)N(CCCC(=O)Nc3ccccc3C(=O)O)C2=O)cc1	31.6µM*	2.2%	u	u	u	21.2µM*
CN(CC(=O)Nc1ccc(N2CCOCC2)cc1)C(=O)CCNC(=O)c1ccccc1Cl	44.7µM*	9.8%	-3.4%	6.0	-1.2%	-3.8%
OCCNCCSc1ccc(Cl)cc1	50.1µM*	-27.1%	22.4µM*	4.2	56.2µM*	0.1%
N#CCSc1ccccc1NC(=O)COC(=O)C1CCN(C(=O)c2ccc(Cl)cc2)CC1	x	x	x	1.7	x	1.4%
COc1ccc(Nc2ccc(S(=O)(=O)N3CCCCCC3)cc2[N+](=O)[O-])cc1	11.2µM*	25.1µM*	6.31µM*	-2.2	10µM*	-5.2%
O=C1CNC(c2ccccc2)C(c2ccccc2)N1 (stereo not drawn)	x	x	x	-5.3	x	-11.8%
CCN1C(=O)/C(=c2\sc3nc(=O)c(Cc4ccccc4)nn3c2=O)c2ccccc21	25.1µM*	-31.4%	u	-20.1	u	u
CCOC(=O)C1CCN(C(c2ccccc2OC)c2c(O)cc(C)n(CCOC)c2=O)CC1 (stereo not drawn)	2.7%[59 µM]	41.8%[57 µM]	-3.6%	x	2.0%	x
O=C1NN(c2ccccc2)C(=O)/C1=C/c1cccs1	-10.9%[59 µM]	x	x	x	u	x
COc1ccc(N2CCN(C(=O)c3nc(-c4ccc(Cl)cc4)n4c3CCCCC4)CC2)cc1	11.2µM*	u	35.5µM*	x	44.7µM*	x
Cc1nn(Cc2ccc(C(=O)Nc3ccccc3F)cc2)c(C)c1Cl	44.7µM*	48.8%	4.3%	-4.5	6.3%	-4.6%
CC(C)NC(=O)c1ccc2sc([C@@H]3O[C@H](CO)[C@H](O)[C@H](O)[C@H]3O)nc2c1	x	x	x	-1.7	x	-4.8%
O=C(O)c1sc2cccc(Cl)c2c1Cl	x	-5.6%	-8.3%[11.4 µM]	-9.6	5.4%	23.8µM*
Cc1cccc(Cn2c(SCCN3CCOCC3)nc3c2c(=O)n(C)c(=O)n3C)c1	44.7µM*	2.6%	-20.4%	-2.2	4.9%	-21.2%
CCN(CC)C(=O)CSc1nnc(-c2cnccn2)n1-c1ccccc1	3.6%	36.0%	6.1%	4.2	0.9%	-6.2%
CCc1cccc(NC(=O)COC(=O)CSc2ccc(C)cc2)c1	x	x	x	11.9	x	-17.9%
O=C(NCc1ccccn1)c1nc(-c2cccs2)no1	28.2µM*	11.8%	-27.1%	0.2	2.3%	26.7µM*
Cc1ccc(S(=O)(=O)N2CCN(C(=O)c3ccc(Br)o3)CC2)c(C)c1	79.4µM*	-17.1%	-22.1%	2.1	-29.6%	-11.9%
Cn1c(SCC(=O)N2CCN(Cc3ccccc3)CC2)nnc1-c1ccncc1	11.2µM*	30.2%	-9.7%	x	-0.8%	-6.8%
COc1ccc(NC(=O)CSc2c(C)nn(-c3nnc(C)c(=O)[nH]3)c2C)cc1	12.6µM*	40.7%	39.8µM*	1.5	31.6µM*	-0.7%
CC(C)c1ccc(NC(=O)C(c2ccccc2)N(Cc2ccco2)C(=O)CC2NC(=O)NC2=O)cc1 (stereo not drawn)	14.1µM*	-8.0%	-34.4%	-3.5	u	-6.3%
COc1ccc(/C=C(\NC(=O)c2ccccc2)C(=O)OC[C@@H]2CCC[N+]3(C)CCCCC23)cc1OC (stereo partly drawn)	-16.9%[59 µM]	u	15.8µM*	-16.9	-10.9%	-18.4%
CCOC(=O)N1CCC(N2Cc3cccc(C(=O)NC(C)c4ccc5c(c4)OCCO5)c3C2=O)CC1 (stereo not drawn)	39.8µM*	22.5%	-31.7%	-3.9	-10.3%	-23.2%

Screening data: PubChem BioAssay, National Center for Advancing Translational Sciences (NCATS)
